Screening data as filed in PubChem.
LASV entry inh – qHTS for Inhibitors of binding or entry into cells for Lassa Virus; Lassa virus pseudotype entry inhibition, cell reporter; Potency, µM (highest dose often 37.9 µM), inactives show at the top dose activity change, negative = inhibition, most hits filed as inhibitors; 300,000 compounds, 1.2% hits; calls by dose curve; tested in HEK293 cells; also: potency is read from the fitted curve at half-maximal effect; nearly all actives have a fitted effect of over 50% in size
HCMV antiviral – qHTS Assay for inhibitors of the human cytomegalovirus (HCMV); HFF cells, HCMV-luciferase reporter, 72 h; hits give low values; activity change, negative = inhibition, % at 57.5 µM; 410,000 compounds, 4.5% hits; in the data active = activity change below about -60%; inconclusive = no clear call, values can overlap the other calls; inactive = above about -39%
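Compounds were evaluated in HFFs infected with an HCMV luciferase reporter virus (MOI 1 PFU/cell). Luciferase in lysates collected 72 h post infection served as the replication measure.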
FMDV antiviral – High Throughput Screening for Foot and Mouth Disease Virus Antivirals. FMDV antiviral cell-based qHTS. 410,000 compounds, 1.2% hits. Potency, µM (series often up to 57.9 µM), without a hit: at the top dose activity change, negative = inhibition, hits mostly inhibitors; calls by dose curve; tested in HEK293T cells; also: read-out not given here; potency is read from the fitted curve at half-maximal effect; nearly all actives have a fitted effect of over 45% in size
MARV entry inh – qHTS for inhibitors of binding or entry into cells for Marburg Virus; Marburg virus pseudotyped entry inhibition, cell reporter; Potency, µM (series often up to 37.8 µM), for inactives: at the top dose activity change, negative = inhibition, actives largely listed as inhibitors; 300,000 compounds, 1.8% hits; AID 540276, 2011; calls by dose curve; tested in HEK293 cells; also: potency is read from the fitted curve at half-maximal effect
HCV inhibitor – qHTS Assay for Inhibitors of Hepatitis C Virus (HCV); 340,000 compounds, 3.4% hits; Huh7.5.1 HCVcc-Cre infection, luciferase reporter, 44 h; Potency, µM (series often up to 41.8 µM), for inactives: at the highest dose activity change, negative = inhibition, actives largely listed as inhibitors; active = well fitted inhibition curve with a large enough effect; inconclusive = small, poorly fitted or top-dose-only effect, or another doubt; inactive = no such curve, though single readings can be large or run the other way; also: potency is read from the fitted curve at half-maximal effect
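A cell-based infection assay in which seeded cells (1,000 per well) receive test compound after 4 h, are inoculated with HCVcc-Cre at approximately 0.5 moi, and are incubated 44 h before luminescence detection.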
Active calls of the source: *; ? = inconclusive; · = not tested or not shown; ! = not confirmed by another sample; [ ] = remark or other dose. Shown are actives, neighbours in structure and some others; about 7.9% of the full set was active somewhere. % is scaled to controls: 0 for no effect and ±100 for the full control effect.

SMILES	LASV entry inh	HCMV antiviral	FMDV antiviral	MARV entry inh	HCV inhibitor
CC(=O)Nc1ccccc1-c1nc(CNC(=O)c2ccc(-n3cccn3)cc2)c(C)o1	·	·	9.4%	·	·
Cc1cccc(C(CC(=O)O)n2cccc2)c1 (stereo not drawn)	0.0%	38.5	5.9%	11.9%	2.7%
Cc1ccc2[nH]c(C(=O)N/N=C/c3ccccc3O)c(C)c2c1	·	-99.5*	81.7%	·	3.55µM*
COC(=O)C1=C(C)NC(=S)NC1c1ccc(OCC(=O)N2CCCCC2)c(OC)c1 (stereo not drawn)	2.5%	-62.8*	-5.8%	?	15.8%
CC[C@@H](C)[C@H](NC(=O)OC(C)(C)C)c1nnc(S(=O)(=O)Cc2cc(C)ccc2C)o1	10µM*	0.7	-27.9%	?	-13.9%
Cn1cc(CNC(=O)c2cc(COc3ccc4c(c3)CCCC4)on2)cn1	-19.2%	-3.6	-23.3%	-3.7%	-22.1%
COc1ccc(N(CC(=O)N2CCN(c3cccc(C)c3C)CC2)S(=O)(=O)c2c(C)noc2C)cc1	?	-64.7*!	-14.2%	6.9%[46.1 µM]	?
C[C@@H](C(=O)Nc1ccc2c(c1)OCCO2)n1c(=O)[nH]c2ccccc2c1=O	·	-70.1*	?	·	15.3%
COc1ccc(OC)c(C(C(=O)NC2CCCCC2)N(C(=O)c2snc(C(N)=O)c2N)c2ccccc2OC)c1 (stereo not drawn)	?	-60.7*	-22.3%	?	0.2%
COc1ccc(Nc2nc(N)nc(CSC(=S)N3CCCCC3)n2)cc1	·	24.9	49.3%	·	-21.5%
Cc1ccc(S(=O)(=O)N(C)C)cc1NC(=O)CSc1nc2ncc(Cl)cc2[nH]1	-2.0%	4.8	?	-3.4%	2.51µM*
Brc1cccc(-c2cnn3c(-c4ccccc4)cc(-c4ccccc4)nc23)c1	12.0%[46.1 µM]	3.8	3.9%	10.9%[46.1 µM]	·
CCCCc1c(Cc2ccccc2)ncn1CCc1ccccc1OC	·	-76.5*	?	·	·
Cc1ccc(-n2nc3cc(C)c(N)cc3n2)cc1	12.6µM*	-15.7	-60.4%	?	-21.0%
Cc1ccc(C)c(Nc2nn3c(=O)c4ccc(C(=O)NCCC5=CCCCC5)cc4nc3s2)c1	?	-3.1	?	·	·
C[C@@H]1NC(=O)[C@H](CCCN=C(N)N)NC(=O)c2cc([N+](=O)[O-])cc(I)c2NCCC[C@@H](C(N)=O)NC1=O	4.6%	-4.7	-16.4%	3.4%	7.94µM*
CN(Cc1ccc(OC(F)F)cc1)C(=O)c1ccccc1Sc1ccccc1C#N	?	-68.8*	-16.6%	?	?
Cc1ccc(O)c(Nc2nc(-c3ccccc3)nc3ccccc23)c1	-6.4%	-30.2	-16.4%	?	-28.6%
Cc1[nH]n(-c2ccccc2)c(=O)c1N=Nc1ccccc1O	?	-99.2*	5.2%	?	4.47µM*
Cc1ccc(-n2c(C)cc(/C=N/NC(=O)c3ccncc3)c2C)cc1	4.4%	-39.4	8.0%	-1.9%	?
COc1ccc(CNc2nc(-c3ccc(N(C)C)cc3)nc3ccccc23)c(OC)c1	·	·	-3.9%	·	·
O=C(NCCc1nnc2n1CCN(Cc1ccc(F)cc1)CC2)c1ccc(F)cc1	·	·	-10.2%	·	·
Cc1ccccc1Cn1nnc(-c2ccc(C(=O)O)cc2)n1	0.2%	-12.9	-0.8%	?	6.0%
O=C(c1cccc(Cl)c1)N(Cc1ccco1)Cc1ccccc1Cl	-6.6%[46.1 µM]	-39.3	-7.9%	?	·
COc1ccc(CNC(=O)C2CCCN(c3nnc(C)c4c(C)n(-c5ccc(C)cc5)nc34)C2)cc1 (stereo not drawn)	-1.7%[46.1 µM]	-23.9	-4.6%	·	·
O=C1N(Cc2ccccc2Cl)c2ccccc2C1(O)c1c[nH]c2ccccc12 (stereo not drawn)	-21.1%[46.1 µM]	-93.9*	-21.2%	3.4%[46.1 µM]	·
COC(=O)[C@@]1(Sc2ccc(OC)cc2)CC(=O)N(c2ccc(OC)cc2)[C@@H]1c1ccc(OC(C)C)c(OC)c1	·	-4.8	·	·	·
COc1ccc(Cn2c(=O)c3ccccc3n3c(-c4cccc(OC)c4OC)nnc23)cc1	-2.4%[46.1 µM]	-89.2*	-15.0%	1.6%[46.1 µM]	·
Cc1ccc(NCc2ccccc2-c2nnc(-c3ccccc3Cl)o2)c(C)c1	4.6%[46.1 µM]	3.7	41.6%	9.6%[46.1 µM]	·
Cc1[nH]c2ccccc2c1SCc1n[nH]c(=S)n1C	·	-77.7*	-21.6%	·	-23.0%
